Experimental data reported in PubChem BioAssay AID1159580 (chemical genetic matrix, 2015).
About 2,000 (36%) of roughly 5,500 compounds were called active. Not shown: some 18% with an inconclusive outcome. Rule as the data show it: active = normalized growth mostly below about 0.91 (no sharp cut-off); inconclusive = no clear call, values can overlap the other calls; inactive = mostly above about 0.92. This is one part of the list.

Assay: chemical genetic growth profiling, strain panel (AID 1159580);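 also: tested at 20 µM; growth read once vehicle control cultures reached saturation at 30 °C; 1 = growth at the plate median or of vehicle wells; lower values mean less growth of the strain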
Details: growth OD

Measured: normalized growth

CC1NC(=O)NC1=O (stereo unspecified)
inactive: S. cerevisiae deletion strains, locus YAL013W, strain DEP1, hits give low values 0.968 | S. cerevisiae deletion strains, locus YBR021W, strain FUR4, hits give low values 1.01 | S. cerevisiae deletion strains, locus YBR229C, strain ROT2, hits give low values 0.996 | S. cerevisiae deletion strains, locus YCL029C, strain bik1, hits give low values 1.01 | S. cerevisiae deletion strains, locus YDL035C, strain GPR1, hits give low values 0.987 | S. cerevisiae deletion strains, locus YDL074C, strain BRE1, hits give low values 1 | S. cerevisiae deletion strains, locus YDL101C, strain DUN1, hits give low values 1 | S. cerevisiae deletion strains, locus YDL134C, strain PPH21, hits give low values 1.01 | S. cerevisiae deletion strains, locus YDL185W, strain tfp1, hits give low values 1.01 | S. cerevisiae deletion strains, locus YDL192W, strain arf1, hits give low values 1.01 | S. cerevisiae deletion strains, locus YDR101C, strain arx1, hits give low values 1 | S. cerevisiae deletion strains, locus YDR150W, strain NUM1, hits give low values 1.02 | S. cerevisiae deletion strains, locus YDR162C, strain NBP2, hits give low values 1 | S. cerevisiae deletion strains, locus YDR318W, strain mcm21, hits give low values 1.02 | S. cerevisiae deletion strains, locus YDR388W, hits give low values 1.01 | S. cerevisiae deletion strains, locus YDR502C, strain sam2, hits give low values 1.01 | S. cerevisiae deletion strains, locus YEL061C, strain CIN8, hits give low values 0.997 | S. cerevisiae deletion strains, locus YER110C, hits give low values 1.01 | S. cerevisiae deletion strains, locus YER155C, strain BEM2, hits give low values 0.995 | S. cerevisiae deletion strains, locus YER167W, strain BCK2, hits give low values 0.998 | S. cerevisiae deletion strains, locus YGL078C, strain dbp3, hits give low values 1.01 | S. cerevisiae deletion strains, locus YGL086W, strain mad1, hits give low values 1.02 | S. cerevisiae deletion strains, locus YGL248W, strain PDE1, hits give low values 1.01 | S. cerevisiae deletion strains, locus YGR078C, strain PAC10, hits give low values 1.01 | S. cerevisiae deletion strains, locus YGR135W, strain pre9, hits give low values 1.01 | S. cerevisiae deletion strains, locus YGR229C, strain SMI1, hits give low values 0.986 | S. cerevisiae deletion strains, locus YGR252W, strain gcn5, hits give low values 1.02 | S. cerevisiae deletion strains, locus YHR030C, strain SLT2, hits give low values 1 | S. cerevisiae deletion strains, locus YHR079C, strain IRE1 (second series), hits give low values 1 | S. cerevisiae deletion strains, locus YHR094C, strain hxt1, hits give low values 1.01 | S. cerevisiae deletion strains, locus YHR129C, strain ARP1, hits give low values 0.999 | S. cerevisiae deletion strains, locus YHR200W, strain rpn10, hits give low values 1.01 | S. cerevisiae deletion strains, locus YIL066C, strain RNR3, hits give low values 0.99 | S. cerevisiae deletion strains, locus YIL073C, strain SPO22, hits give low values 1.07 | S. cerevisiae deletion strains, locus YIL125W, strain kgd1, hits give low values 1.02 | S. cerevisiae deletion strains, locus YIR030C, strain dcg1, hits give low values 1 | S. cerevisiae deletion strains, locus YJL095W, strain BCK1, hits give low values 0.986 | S. cerevisiae deletion strains, locus YJL134W, strain LCB3, hits give low values 0.994 | S. cerevisiae deletion strains, locus YJL168C, strain set2, hits give low values 1 | S. cerevisiae deletion strains, locus YJL187C, strain SWE1 (second series), hits give low values 0.999 | S. cerevisiae deletion strains, locus YJR043C, strain POL32, hits give low values 1.01 | S. cerevisiae deletion strains, locus YJR075W, strain HOC1, hits give low values 0.993 | S. cerevisiae deletion strains, locus YKL009W, strain mrt4, hits give low values 1.03 | S. cerevisiae deletion strains, locus YKL068W, hits give low values 1.01 | S. cerevisiae deletion strains, locus YKL085W, strain MDH1 (second series), hits give low values 1 | S. cerevisiae deletion strains, locus YKL085W, strain MDH1, hits give low values 1 | S. cerevisiae deletion strains, locus YKL190W, strain CNB1, hits give low values 1 | S. cerevisiae deletion strains, locus YKR001C, strain vps1, hits give low values 1.02 | S. cerevisiae deletion strains, locus YLR039C, strain RIC1, hits give low values 1.02 | S. cerevisiae deletion strains, locus YLR058C, strain SHM2, hits give low values 1 | S. cerevisiae deletion strains, locus YLR102C, strain apc9, hits give low values 1.01 | S. cerevisiae deletion strains, locus YLR262C, strain YPT6, hits give low values 1.02 | S. cerevisiae deletion strains, locus YLR268W, strain sec22, hits give low values 1 | S. cerevisiae deletion strains, locus YLR330W, strain CHS5, hits give low values 1 | S. cerevisiae deletion strains, locus YLR342W, strain FKS1 (second series), hits give low values 1 | S. cerevisiae deletion strains, locus YLR371W, strain rom2, hits give low values 1.01 | S. cerevisiae deletion strains, locus YLR418C, strain cdc73, hits give low values 1.01 | S. cerevisiae deletion strains, locus YML016C, strain PPZ1, hits give low values 1 | S. cerevisiae deletion strains, locus YML032C, strain rad52, hits give low values 1.02 | S. cerevisiae deletion strains, locus YML124C, strain tub3, hits give low values 1.01 | S. cerevisiae deletion strains, locus YMR078C, strain ctf18, hits give low values 1.01 | S. cerevisiae deletion strains, locus YMR223W, strain ubp8, hits give low values 1.01 | S. cerevisiae deletion strains, locus YMR263W, strain SAP30, hits give low values 0.994 | S. cerevisiae deletion strains, locus YMR307W, strain GAS1, hits give low values 0.983 | S. cerevisiae deletion strains, locus YNL067W, strain RPL9B, hits give low values 1 | S. cerevisiae deletion strains, locus YNL128W, strain TEP1, hits give low values 0.975 | S. cerevisiae deletion strains, locus YNL153C, strain GIM3, hits give low values 1.01 | S. cerevisiae deletion strains, locus YNL233W, strain BNI4, hits give low values 1 | S. cerevisiae deletion strains, locus YNL250W, strain rad50, hits give low values 1.01 | S. cerevisiae deletion strains, locus YNL271C, strain bni1, hits give low values 1 | S. cerevisiae deletion strains, locus YNL298W, strain CLA4, hits give low values 1.02 | S. cerevisiae deletion strains, locus YNL307C, strain MCK1, hits give low values 1.02 | S. cerevisiae deletion strains, locus YNL322C, strain KRE1, hits give low values 0.991 | S. cerevisiae deletion strains, locus YNR052C, strain pop2, hits give low values 1 | S. cerevisiae deletion strains, locus YOL006C, strain TOP1, hits give low values 1 | S. cerevisiae deletion strains, locus YOL012C, strain htz1 0.89 | S. cerevisiae deletion strains, locus YOL147C, strain pex11, hits give low values 1.02 | S. cerevisiae deletion strains, locus YOR061W, strain CKA2, hits give low values 0.998 | S. cerevisiae deletion strains, locus YOR069W, strain VPS5, hits give low values 0.998 | S. cerevisiae deletion strains, locus YOR136W, strain idh2, hits give low values 1.02 | S. cerevisiae deletion strains, locus YOR144C, strain elg1, hits give low values 1.01 | S. cerevisiae deletion strains, locus YOR184W, strain ser1, hits give low values 1.03 | S. cerevisiae deletion strains, locus YOR316C, strain cot1, hits give low values 1 | S. cerevisiae deletion strains, locus YPL055C, strain LGE1, hits give low values 0.986 | S. cerevisiae deletion strains, locus YPL241C, strain CIN2, hits give low values 1 | S. cerevisiae deletion strains, locus YPR119W, strain clb2, hits give low values 1.01 | S. cerevisiae deletion strains, locus YPR141C, strain kar3, hits give low values 1.01 | S. cerevisiae deletion strains, locus YPR163C, strain tif3, hits give low values 1.02 | S. cerevisiae deletion strains, locus YPR167C, strain met16, hits give low values 1.01 | S. cerevisiae deletion strains, strain wtn01, hits give low values 1.01 | S. cerevisiae strains, strain wild type, hits give low values 0.98
